Assay outcomes deposited in PubChem by National Center for Advancing Translational Sciences (NCATS).
The full list was thinned out, with hits kept by preference.
HT1080 IDH1KD tx – toxicity to HT-1080 IDH1 knockdown cells (counter line). HT-1080 IDH1 knockdown viability, ATP luminescence, 48 h. Potency, µM (series often up to 46.1 µM), for inactives: top-dose activity, negative = toxicity, usual class: cytotoxic. 2% of 360,000 active. AID 686971;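 further: potency means the concentration at half of the fitted maximal effect; 0% = DMSO wells and -100% = cell-free medium wells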
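% activity derives from luminescence (CellTiter-Glo), normalised to DMSO and no-cell wells. HT-1080-IDH1KD cells, 750/well, had 48 h compound exposure at 37 °C.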
DT40 TDP1 no CPT – qHTS for Inhibitors of human tyrosyl-DNA phosphodiesterase 1 (TDP1): qHTS in cells in absence of CPT | DT40 Tdp1-/- hTDP1 cells, no CPT, ATP luminescence, 48 h | Potency, µM (top dose mostly 46.2 µM), for the others: at the highest dose activity change, negative = growth inhibition, actives largely listed as inhibitors | 15% of 420,000 active; further: potency means the concentration at half of the fitted maximal effect; nearly all actives have a fitted effect of over 55% in size
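Stably hTDP1-transfected Tdp1-null chicken DT40 cells were treated with library compounds minus camptothecin and grown for at least 48 hr at 37 °C, after which cellular ATP was quantified by luminescence.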
HT1080NT lethal – kills 2HG-producing HT-1080-NT fibrosarcoma cells; 1.6% of 360,000 active; HT-1080-NT fibrosarcoma viability, CellTiter-Glo ATP luminescence, 48 h; Potency, µM (top dose mostly 46.1 µM), for the others: at the top dose activity, negative = less viability, most hits filed as cytotoxic;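 further: NT is the 2HG producing partner of a matched IDH1 knockdown line; potency means the concentration at half of the fitted maximal effect; 0% = DMSO-treated cells and -100% = media-only wells without cells; nearly all actives have a fitted effect of over 55% in size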
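HT-1080-NT fibrosarcoma cells (2HG-overproducing), 750 cells/well in RPMI with 5% FBS, dosed after 2 h and incubated 48 h at 37C. CellTiter-Glo luminescence normalized to DMSO and no-cell wells; concentration-response curves fitted and classed.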
IL-1B inflam inh – inhibitors of inflammasome signaling (IL-1 beta secretion); THP-1 LPS/ATP IL-1B secretion, AlphaLISA, 16 h; active compounds read low; activity change, % at 57.5 µM; 4.7% of 360,000 active; AID 743279; in the data active means activity change below about -50%; inconclusive means mostly about -30% to -49%
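Secreted IL-1B measured by AlphaLISA bead assay after 16 h compound exposure of THP-1 cells; compounds (final up to 57.5 uM) added 1 h before LPS (250 ng/mL) and ATP (1.25 mM) stimulation; lower signal means less secretion.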
TDP1 cell CPT – DT40-hTDP1 cell growth loss with CPT. chicken DT40 Tdp1-/-;hTDP1 cells + 20 nM CPT, ATP luminescence, 48 h. Potency, µM (series often up to 46.2 µM), inactives show at the top dose activity change, negative = growth inhibition, hits mostly inhibitors. 12% of 420,000 active; further: potency means the concentration at half of the fitted maximal effect; nearly all actives have a fitted effect of over 55% in size
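Chicken DT40 Tdp1-/- cells complemented with human TDP1, 400 cells/well, exposed to compounds plus 20 nM camptothecin for at least 48 h at 37 C; viability read as ATP content by CellTiter-Glo luminescence.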
12-LOX inh – inhibitors of human 12S-lipoxygenase ALOX12. P18054. purified 12hLO, xylenol orange hydroperoxide absorbance. Potency, µM (highest dose often 108 µM), inactives show top-dose activity change, negative = inhibition, hits mostly inhibitors. 1.1% of 580,000 active. AID 1671190; further: potency means the concentration at half of the fitted maximal effect
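Purified human 12hLO at 150 nM in 25 mM Hepes, 0.01% Triton X-100, pH 7.0, preincubated 15 min at room temperature with compound. Reaction started with 40 uM arachidonic acid, 30 min at room temperature. Hydroperoxide measured by Fe-xylenol orange, 573/405 nm absorbance ratio.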
* hit, by the source's call; ? = inconclusive; · = no result given; [ ] = another dose, or the depositor's remark. Unless noted, the call rests on the fitted dose curve; in most records, active means well fitted curve in the direction sought with a large enough effect; inconclusive means small, poorly fitted or top-dose-only effect, or another doubt; inactive means no such curve, though single readings can be large; an effect the other way counts as inactive or inconclusive. Unless noted, on the % scale 0 is the no-effect control and ±100 the full control effect.

SMILES | HT1080 IDH1KD tx | DT40 TDP1 no CPT | HT1080NT lethal | IL-1B inflam inh | TDP1 cell CPT | 12-LOX inh
COCCCNC(=O)c1c(NC(=O)c2nc(S(C)(=O)=O)ncc2Cl)sc2c1CCCC2 | · | 0.731µM* | · | · | 1.03µM* | -11.8%
O=C1N[C@@H](Cc2ccccc2)COC(=O)[C@H](Cc2ccc(F)cc2)CC/C=C/C[C@@H]1CC(=O)N(CCO)Cc1ccccc1 | ? | ? | -27.9% | ? | ? | 13.1%
Cc1ccc(NC(=O)Cc2nnc(SCC(=O)c3ccc(C#N)cc3)n2C)cc1 | · | · | · | · | · | -21.3%
COc1cc(/C=C(/C#N)C(=O)c2cccc(C)c2)cc(Cl)c1O | · | · | · | · | · | 82.4%
O=C(O)COc1ccccc1/C=N/NC(=O)c1cc(-c2ccc(Cl)cc2)nc2ccccc12 | 0.0% | 6.51µM* | -7.8% | -0.3 | -14.2% | ?
CCN(CCO)c1ccc(Nc2cc(-c3ccc(-c4ccccc4)cc3)ncn2)cc1 | ? | 14.6µM* | ? | -8.5 | 18.4µM* | 11.2µM*
O=C(c1ccccc1)C(CCc1ccccn1)CCc1ccccn1 | -2.6% | 16.4µM* | -2.2% | -15.9 | ? | -5.8%
CCN(c1cccc(C(F)(F)F)c1)S(=O)(=O)c1ccc2c(c1)CCN2C(=O)C1CC1 | ? | 15.8µM* | -28.3% | ? | 15.8µM* | 32.7%
COc1ccc(Cl)cc1NC(=O)CN(C)C(=O)c1cc(-c2ccncc2)nc2ccccc12 | -26.6% | 14.6µM* | -11.7% | -24.8 | 23.1µM* | -4.7%
COc1cc(CNc2nc(C)c([N+](=O)[O-])c(C)c2C#N)cc(OC)c1OC | -14.2% | 18.4µM* | -1.5% | 38.8 | 20.6µM* | -10.1%
O=C(c1ccncc1)N1CCCCCC1c1nnc(-c2ccccc2)o1 (stereo unspecified) | · | · | · | · | · | 21.9%
O=C(Nc1ccnn1Cc1cccs1)c1ccc(S(=O)(=O)N2CCCC2)cc1 | · | · | · | · | · | 34.0%
COc1ccc(NC(=O)CN(C)C(=O)c2cc(-c3ccncc3)nc3ccccc23)cc1 | -22.4% | ? | -10.4% | -19.7 | -28.0% | 9.7%
FC(F)(F)Oc1ccc(-c2cnc([C@@H]3COCCN3C3CCOCC3)[nH]2)cc1 | · | · | · | · | · | 27.2%[176 µM]
Cc1cc(C)c2nc(NNC(=O)c3ccc(S(=O)(=O)N4CCCCC4)cc3)sc2c1 | ? | 3.26µM* | ? | 106.2 | 4.61µM* | 10µM*
O=C(Nc1nc2n(n1)C(c1ccccc1)C=C(c1ccccc1)N2)c1ccccc1 (stereo unspecified) | · | 18.4µM* | · | · | 16.4µM* | -24.6%
CCS(=O)(=O)N1CCC(F)(c2nc(-c3ccccc3)no2)CC1 | · | · | · | · | · | 16.3%
CC(C)NC(=O)C1COC2(CCN(C(=O)c3cccc(Cl)c3)CC2)N1C(=O)c1ccc(F)cc1 (stereo unspecified) | · | · | · | · | · | 12.9%
Cc1ccc2c(C)nc(/N=C(\N)NC(=O)N3c4ccccc4Sc4ccccc43)nc2c1 | -1.5% | 20.6µM* | 0.1% | -15.0 | ? | ?
CCOc1ccc(S(=O)(=O)N2CCC(n3c(C)nc4cccnc43)CC2)cc1 | · | 11.6µM* | · | · | 20.6µM* | -3.4%
COc1cc(NC(=O)c2ccc(C(=O)Nc3cc(OC)c(Cl)cc3OC)cc2)c(OC)cc1Cl | · | 0.9% | · | · | -2.9% | -20.5%
CC(C)COc1cccc(C(=O)Nc2ccc(N3CCOCC3)cc2N2CCOCC2)c1 | 5.9% | 13µM* | 10.0% | -26.7 | ? | -20.4%
CN(Cc1ccccc1)c1ncnc(N)c1[N+](=O)[O-] | -4.9% | ? | -9.9% | -16.9 | -28.1% | -21.6%
CCSc1ncc(Cl)c(C(=O)Nc2sc3c(c2C(=O)NCCCOC)CCCC3)n1 | · | ? | · | · | ? | 7.3%
COc1ccc2[nH]cc(C(C(=O)O)N3CCN(CC(=O)N(C)C)CC3)c2c1 (stereo unspecified) | · | · | · | · | · | 15.3%
CC(=O)Nc1sc(N)nc1-c1ccccc1 | 7.6% | -18.1% | 2.1% | 30.2 | 3.1% | 1.2%
COc1ccccc1CN1CCOCC2(C1)CN([S+](=O)([O-])c1ccccc1)C2 | · | · | · | · | · | 3.7%[176 µM]
CCOC(=O)N1CCN(C2CCCN(Cc3cc(C)ccc3-n3cccn3)C2)CC1 (stereo unspecified) | · | · | · | · | · | 90.2%
